Experimental findings from PubChem BioAssay are described below.

The structures appear in SMILES notation. Calls of active or inactive are those of the source. Unless noted, how the calls were made is not given here.

The nature of experiment [1]: viability loss with induced miR-34 in A549 – imaging, A549 dox-inducible miR-34, nuclei and caspase counts, primary screen (AID 1347080;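 active means compounds whose cell count with miR-34 switched on is under 0.7 times the count with it off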). The settings on record: A549 miR-34 inducible, Hoechst nuclei count, 48 h.
A short description of experiment [2]: chitosan synthesis blockers in C. neoformans – flow cytometry, Cibacron Brilliant Red staining (AID 1347148).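 Further: compound exposure lasted three days at 37 degrees C.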 The following applies: Cryptococcus neoformans chitosan, stronger effect = lower value; at 10 µM unless noted.
Experiment [3] in a line: compounds altering viability of human ES cells (AID 493140).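 Further: cells exposed to compounds for four days before counting.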 The following applies: human embryonic stem cell survival screen; stronger effect = higher value.
Experiment [4] can be described thus: compounds altering circadian rhythm period length – cell-based, LOPAC library, luminescence reporter (AID 2774).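 Further: values are relative to mean of DMSO wells on each plate.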 The settings on record: circadian reporter cells, at 7 µM, actives lie on both sides.
For experiment [5], the system named is Hepatitis C virus NS3 helicase. Kind of experiment: blockers of NS3h binding to ssDNA – biochemical, fluorescence polarization, LOPAC1280 library, primary screen (AID 687035; in the data active means inhibition above about 37%). The settings on record: Purified HCV NS3 helicase, Cy5-dT15 ssDNA binding fluorescence polarization; stronger effect = higher value; concentration not given here.
Experiment [6] can be described thus: compounds altering Cy5-DNA-NS3h complex signal – biochemical, LOPAC1280, artefact control for HCV NS3 helicase inhibitor project (AID 687037). The settings on record: Cy5-DNA-NS3h complex fluorescence interference counterscreen. (The purpose of a counterscreen is to sort out artefacts and off-target activity.)
The nature of experiment [7]: blockers of cellular phospholipid synthesis – cell-based, LOPAC library, screen 4, primary screen (AID 1347384). The settings on record: animal cells, phospholipid biosynthesis inhibition screen; at 10 µM.
The nature of experiment [8]: galactose survival enhancers in mitochondrial complex I cybrids – cell-based, galactose medium, ATP luminescence, primary screen (AID 1645843;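 active means z-score of at least 1.8 in each of two replicates, scored against plate mean and spread of sample wells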;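 further: positive z means more ATP and so rescue of galactose-driven cybrid death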). The following applies: complex I mutant cybrid cells, 72 h, stronger effect = higher value.
The target in experiment [9] is Mitogen-activated protein kinase 7 (Homo sapiens) (UniProt Q13164). Kind of experiment: Gal4-ERK5 driven luciferase induction – cell-based, HTS, primary screen (AID 1508626;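 active means luciferase signal above three times the same-plate solvent-only control wells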;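 further: luciferase driven by Gal4-ERK5 fusion binding five Gal4 sites before minimal TATA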). The settings on record: HeLa Gal4-ERK5 transactivation, 18 h, at 5 µM, stronger effect = higher value.
Chain of Mitogen-activated protein kinase 7 (Homo sapiens) (Q13164 whole entry, looked up, the tested form may be a part): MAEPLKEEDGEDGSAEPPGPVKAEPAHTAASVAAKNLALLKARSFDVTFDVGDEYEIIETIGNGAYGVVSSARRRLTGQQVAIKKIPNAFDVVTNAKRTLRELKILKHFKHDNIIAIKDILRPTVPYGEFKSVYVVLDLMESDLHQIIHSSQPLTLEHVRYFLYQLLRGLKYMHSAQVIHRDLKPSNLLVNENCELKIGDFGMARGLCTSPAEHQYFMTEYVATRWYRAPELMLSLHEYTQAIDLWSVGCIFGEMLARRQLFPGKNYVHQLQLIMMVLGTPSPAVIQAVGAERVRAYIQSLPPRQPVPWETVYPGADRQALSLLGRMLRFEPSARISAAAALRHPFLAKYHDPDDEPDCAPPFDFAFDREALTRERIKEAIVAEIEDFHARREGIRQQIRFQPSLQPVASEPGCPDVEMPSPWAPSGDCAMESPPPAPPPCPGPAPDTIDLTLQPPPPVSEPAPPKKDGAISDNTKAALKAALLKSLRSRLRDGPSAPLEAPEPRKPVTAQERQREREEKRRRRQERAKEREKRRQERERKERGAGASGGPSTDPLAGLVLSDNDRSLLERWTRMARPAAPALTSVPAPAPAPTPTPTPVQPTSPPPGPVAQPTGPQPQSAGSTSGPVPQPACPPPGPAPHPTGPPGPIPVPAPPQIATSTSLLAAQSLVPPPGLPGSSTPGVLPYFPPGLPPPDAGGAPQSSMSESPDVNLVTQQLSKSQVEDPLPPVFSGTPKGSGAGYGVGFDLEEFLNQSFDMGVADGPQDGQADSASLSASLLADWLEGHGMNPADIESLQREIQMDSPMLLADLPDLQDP
Experiment [10] is described as follows: MELAS cybrid and Rieske KO viability enhancers – cell-based, MELAS cybrids, Rieske KO mouse fibroblasts, CellTiter-Glo, primary screen (AID 1508586;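 active means mean z-score across replicates of 1.96 or higher in either the MELAS or the Rieske mutant cell line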;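 further: z relative to plate mean and SD of compound and empty wells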). The settings on record: low glucose. For orientation: In ATP-based viability assays light output follows the ATP content of the culture.
Setting [11] is: stronger effect = lower value, cell number ratio, induced over uninduced.
Setting [12] is: measured here: relative caspase fold change +Dox/-Dox.
Where [13] appears, read: measured here: total cells with miR-34 induction, stronger effect = lower value.
[14] abbreviates: measured here: total cells without miR-34 induction.

With `CCCCC/C=C\C\C=C/C=C/C=C/[C@@H](SC[C@H](NC(=O)CC[C@H](N)C(=O)O)C(=O)NCC(=O)O)[C@@H](O)CCCC(=O)O`, the values for the fold change in [1] (setting [11]) and in experiment [1] (setting [12]) were 1.08 (inactive) and 1.43, respectively. Also, the cell count in experiment [1] (setting [13]) amounted to 6410; in experiment [1] (setting [14]), 5930. Also, the fold fluorescence in [2] was 3.59 [at 1 µM] (inactive).
On to `CCCCC/C=C\C\C=C/C=C/C=C/[C@@H](SCC(NC(C)=O)C(=O)O)[C@@H](O)CCCC(=O)O` (some centres undefined), for which, in [3], the survival was 136 (inactive). Besides, the fold change in experiment [1] (setting [11]) was 0.952 (inactive); in experiment [1] (setting [12]), 1.06. Besides, the cell count in experiment [1] (setting [13]) was 5780; in experiment [1] (setting [14]), 6080. The fold fluorescence in experiment [2] is 4.05 [at 1 µM] (inactive).
`N#Cc1c(-c2ccccc2)no[n+]1[O-]`: in [4], the period change is -0.17 h (inactive). Moreover, the fold change in [1] (setting [11]) is 1.56 (inactive); in experiment [1] (setting [12]), 1. Also, the cell count came to 1090 in experiment [1] (setting [13]) and 700 in experiment [1] (setting [14]). In experiment [2], the fold fluorescence is 6.16 [at 267.2 µM] (inactive).
The term inhibition denotes the share of the control response that was lost under treatment. Consider `CCCCCCCCCCCCCCC[C@H](O)[C@H](N)CO`, for which, in experiment [4], the period change is -0.08 h (inactive). Further, the inhibition in experiment [5] is 4% (inactive). Besides, the fluorescence ratio (interference) in experiment [6] is 0.9 (inactive). For the same compound, the fold change is 0.911 (inactive) in experiment [1] (setting [11]) and 1.55 in [1] (setting [12]). Also, the cell count came to 1060 in experiment [1] (setting [13]) and 1170 in experiment [1] (setting [14]). In addition, the fold fluorescence in [2] was 8.12 (inactive). The outcome in experiment [7] was inactive. In experiment [8], the z-score is -0.39 (inactive).
As for `CCCCC/C=C\CC1OC1C/C=C\C/C=C\CCCC(=O)O` (centres undefined), in [3], the survival was 104 (inactive). For the same compound, the fold change in experiment [1] (setting [11]) is 1.05 (inactive); in experiment [1] (setting [12]) it was 1.1. Moreover, the results for the cell count in experiment [1] (setting [13]) and in [1] (setting [14]) were 5770 and 5500, respectively. Also, in [2], the fold fluorescence is 6.17 [at 1 µM] (inactive).
Regarding `CCCCC/C=C\CC1OC1CCCCCCCC(=O)O` (centres undefined), the survival in [3] was 79.6 (inactive). In addition, the values for the fold change in experiment [1] (setting [11]) and in [1] (setting [12]) were 0.903 (inactive) and 1.25, respectively. Also, the cell count in experiment [1] (setting [13]) was found to be 5290; in [1] (setting [14]), 5850. The fold fluorescence in [2] is 2.8 [at 1 µM] (inactive).
As for `CC/C=C\C/C=C\C/C=C\CCCCCCCCCCCC(=O)O`, the survival in [3] was 81.8 (inactive). Also, the fold change in [1] (setting [11]) was 0.989 (inactive); in experiment [1] (setting [12]), 0.936. In addition, the cell count is 5970 in [1] (setting [13]) and 6030 in [1] (setting [14]). In addition, the fold fluorescence in [2] was 4.89 (inactive).
Turning to `CCCCCCCCCCC1=C(C)C(=O)C(OC)=C(OC)C1=O`, the fold change in experiment [1] (setting [11]) was 0.94 (inactive); in experiment [1] (setting [12]), 1.42. Further, the cell count in experiment [1] (setting [13]) was found to be 3450; in experiment [1] (setting [14]), 3660. Also, in experiment [2], the fold fluorescence is 4.65 [at 155.1 µM] (inactive).
For the compound `CC(C)c1cccc(O)c(=O)c1`, the fold change in [1] (setting [11]) was 0.903 (inactive); in experiment [1] (setting [12]), 1.02. The cell count was 1840 in experiment [1] (setting [13]) and 2030 in [1] (setting [14]). Besides, the fold fluorescence in [2] was 10.2 [at 304.5 µM] (inactive). Besides, in experiment [9], the luciferase signal was 44 AU (inactive).
`CCCCCCCCCCCCC/C=C/[C@@H](O)[C@H](CO)NC(=O)CCCCCCCCCCCCCCC`: the survival in [3] is 62.8 (inactive). The fold change is 1.03 (inactive) in experiment [1] (setting [11]) and 1.04 in experiment [1] (setting [12]). For the same compound, the cell count in experiment [1] (setting [13]) was 5360; in experiment [1] (setting [14]), 5200. Moreover, the fold fluorescence in experiment [2] was 6.35 (inactive).
`CCOC(=O)C1OC1C(=O)NC(CC(C)C)C(=O)NCCC(C)C` (centres undefined): the fold change in experiment [1] (setting [11]) is 0.903 (inactive); in [1] (setting [12]), 0.67. Besides, the cell count turned out to be 8060 in [1] (setting [13]) and 8930 in experiment [1] (setting [14]). In experiment [2], the fold fluorescence is 5.77 [at 146 µM] (inactive). Moreover, the z-score in [10] (MELAS cybrid survival, CellTiter-Glo 48 h, stronger effect = higher value) was -0.522 (inactive); in experiment [10] (Rieske KO mouse fibroblast survival, CellTiter-Glo 72 h) it was -1.31.
Consider `CCCCC/C=C\C/C=C\C/C=C\C=C\C(=O)CCCC(=O)O`, for which, in experiment [3], the survival is 84.8 (inactive). Also, the fold change in [1] (setting [11]) is 0.886 (inactive); in experiment [1] (setting [12]), 1.22. Besides, the cell count amounted to 5820 in experiment [1] (setting [13]) and 6560 in [1] (setting [14]). The fold fluorescence in experiment [2] is 3.82 [at 1 µM] (inactive).
Turning to `CCCCC/C=C\C/C=C\CCCCCCCC(=O)NCC(=O)O`, the survival in experiment [3] is 52.3 (inactive). For the same compound, the values for the fold change in experiment [1] (setting [11]) and in experiment [1] (setting [12]) were 0.95 (inactive) and 1.28, respectively. In addition, the results for the cell count in experiment [1] (setting [13]) and in experiment [1] (setting [14]) were 6210 and 6540, respectively. Further, the fold fluorescence in experiment [2] is 3.7 (inactive).
For `COC(=O)[C@@H](N)CSC/C=C(\C)CC/C=C(\C)CCC=C(C)C`, the survival in experiment [3] is 74.2 (inactive). The fold change in [1] (setting [11]) was 0.927 (inactive); in experiment [1] (setting [12]), 1.37. Besides, the cell count was determined as 6060 in experiment [1] (setting [13]) and 6540 in [1] (setting [14]). In addition, the fold fluorescence in experiment [2] was 4.53 (inactive).
Consider `O=C(O)c1cc(N(Cc2ccccc2O)Cc2cc(O)ccc2O)ccc1O`, for which the survival in experiment [3] is 94.2 (inactive). The fold change in experiment [1] (setting [11]) was 0.907 (inactive); in [1] (setting [12]), 1.1. In addition, the cell count in experiment [1] (setting [13]) was 5160; in [1] (setting [14]) it was 5680. Also, the fold fluorescence in experiment [2] was 4.34 [at 131.1 µM] (inactive).
As for `NCCNS(=O)(=O)c1cccc2cnccc12`, the period change in experiment [4] is 0.39 h (inactive). Moreover, the survival in experiment [3] is 266 (active). Also, the fold change was 1.1 (inactive) in experiment [1] (setting [11]) and 1.06 in experiment [1] (setting [12]). Also, the cell count came to 3580 in experiment [1] (setting [13]) and 3260 in experiment [1] (setting [14]). Besides, the fold fluorescence in experiment [2] is 3.25 [at 154.2 µM] (inactive).
On to `CCCCC/C=C\C/C=C\C/C=C\C/C=C\CCCC(=O)O[C@@H](CO)COCCCCCCCCCCCCCCCC`, for which the survival in [3] was 92.7 (inactive). The fold change is 0.961 (inactive) in experiment [1] (setting [11]) and 1.06 in [1] (setting [12]). In addition, the cell count in experiment [1] (setting [13]) worked out at 5620; in experiment [1] (setting [14]) it was 5840. For the same compound, the fold fluorescence in experiment [2] is 5.56 (inactive).
For `N#C/C(=C\c1cc(Cl)cc(Cl)c1)c1cccnc1`, in experiment [3], the survival was 87.3 (inactive). Moreover, the fold change in experiment [1] (setting [11]) is 1.04 (inactive); in experiment [1] (setting [12]), 0.973. The cell count in experiment [1] (setting [13]) came out at 1950; in experiment [1] (setting [14]), 1890. Further, the fold fluorescence in experiment [2] is 4 [at 181.7 µM] (inactive).
`CCCCC/C=C\C/C=C\CCCCCCCC(N)=O`: in experiment [3], the survival is 66.5 (inactive). Also, the fold change in [1] (setting [11]) is 0.981 (inactive); in experiment [1] (setting [12]), 1.16. The values for the cell count in [1] (setting [13]) and in [1] (setting [14]) were 6200 and 6320, respectively. Further, the fold fluorescence in experiment [2] was 4.31 (inactive).
Regarding `CCCCC[C@H](O)C/C=C1/C(=O)C=C[C@@H]1C/C=C\CCCC(=O)O`, in experiment [3], the survival was 95.5 (inactive). The fold change in experiment [1] (setting [11]) is 0.887 (inactive); in [1] (setting [12]) it was 0.855. For the same compound, the cell count in experiment [1] (setting [13]) is 5300; in experiment [1] (setting [14]), 5980. Moreover, the fold fluorescence in [2] was 4.79 (inactive).
